In all, about 1,400 compounds went through this assay and about 10 (0.7%) were called active. How the calls were made is not given here. A selection follows. Where a call stands in place of a potency, no number is given. Potency and affinity values are given separately.

The assay is described as follows: BHK-21 cell toxicity, dose response, cytotoxicity control, plate reader, cherry-pick samples (AID 687030).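 Further: cells were exposed to compound for three days before reading.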 The conditions noted are these: BHK-21 cells; series mostly up to 19.5 µM.
Turning to `C[C@@H]1CCCCO[C@@H](CN(C)C(=O)c2ccccc2)[C@@H](C)CN([C@H](C)CO)C(=O)c2cc(NC(=O)CCC(F)(F)F)ccc2O1`, the call was inactive.

For `CC1(C)CN(Cc2cccnc2)C(=O)[C@H]1CC(=O)Nc1ccc(Br)cc1`, the molecule was called inactive.

As for `Cc1cc(NC(=O)Cn2c(=O)oc3ccc(Cl)cc32)no1`, the molecule was classed as inactive.

Turning to `CC(C)(C)NC(=O)c1cccc(NC(=O)c2ccc3c(c2)C(=O)N(C(C)(C)C)C3=O)c1`, the molecule was called inactive.

On to `COc1cc(OC)cc(C(=O)Nc2ccc3nc4n(c(=O)c3c2)CCCC4)c1`, for which the result was inactive.

On to `CN(Cc1ccc(Cl)c(Cl)c1)C(=O)C1CC(=O)N(c2ccc3c(c2)OCCO3)C1` (stereo not drawn), for which the result was inactive.

Regarding `COc1ccc(CN2C(=O)CCC2(C)c2nnnn2Cc2ccccc2)cc1` (stereo not drawn), the result was inactive.

For the molecule `Cc1cc(C)c(OCCCNC2CCCC2)c(Br)c1`, the call was inactive.

Consider `COc1cc(O)c(C(CC(=O)N2CCCC(C)C2)c2cc(OC)c(OC)c(OC)c2)c(OC)c1` (stereo not drawn), for which the molecule was classed as inactive.

Take `CN(C)c1ccc(CC(=O)N2CCCC(c3cc(C(=O)Nc4ccc(F)c(Cl)c4)no3)C2)cc1` (stereo not drawn): the result was inactive.

On to `C/C=C/c1cnc2c(c1)C(=O)N([C@H](C)CO)C[C@H](C)[C@H](CN(C)S(=O)(=O)c1ccccc1)O2`, for which the result was inactive.

On to `Cc1ccc(S(=O)(=O)N2CC[C@@H]3[C@H](CO)Nc4ccc(-c5ccccc5F)cc4[C@@H]32)cc1`, for which the result was inactive.

As for `COc1ccc(-c2ccc3c(c2)[C@H]2[C@H](CCN2C(=O)CN2CCOCC2)[C@@H](CO)N3)cc1`, the molecule was classed as inactive.

As for `Cc1ccc(CNC(=O)[C@H](C)N2C(=O)N3CCc4c([nH]c5ccccc45)[C@@]3(C)C2=O)cc1`, the molecule was called inactive.

Turning to `C/C(=N/NC(=O)CCC(=O)Nc1cccc(Cl)c1)c1ccc(C)cc1`, the molecule was classed as inactive.

On to `CC(C)(C)NC(=O)C(c1cccc2ccccc12)n1c(=O)c(-c2ccccc2)nc2ccccc21` (stereo not drawn), for which the outcome was inactive.

On to `CCOc1ncccc1C(=O)OCC(=O)NCc1ccc(C(=O)OC)cc1`, for which the molecule was classed as inactive.

`C[C@@H]1CCCCO[C@H](CN(C)C(=O)Nc2cccc3ccccc23)[C@@H](C)CN([C@@H](C)CO)C(=O)c2cc(NS(=O)(=O)c3cn(C)cn3)ccc2O1`: the outcome was inactive.

`CCn1c(SCc2cccc(F)c2)nnc1-c1ccncc1`: the molecule was called inactive.

Regarding `Cc1cccc(C)c1-n1nnnc1C1(C)CCC(=O)N1Cc1cccnc1` (stereo not drawn), the outcome was inactive.

In the case of `O=C(NCC1CCCCC1)[C@@H]1[C@@H](CO)[C@@H]2Cn3c(cccc3=O)[C@H]1N2CCc1ccccc1`, the molecule was called inactive.

Regarding `C[C@H]1CCCCO[C@H](CN(C)C(=O)Nc2ccc(C(F)(F)F)cc2)[C@@H](C)CN([C@@H](C)CO)C(=O)c2cc(NC(=O)C3CCCCC3)ccc2O1`, the result was inactive.

On to `OC(c1ccccc1)C(NCc1ccccc1)c1ccccc1` (stereo not drawn), for which the molecule was called inactive.

The values are drawn from PubChem BioAssay AID687030 (Broad Institute, 2013).
